# Data: PubChem BioAssay (Tox21)
# Records with an inconclusive call do not appear. A call without a number means that no potency is given here. Activity calls are given as the source filed them. The call rests on the fitted dose curve; in most records, active means well fitted cell-killing curve with a large enough effect in the repeat runs; inconclusive means weak or mixed curves, or effect the other way; inactive means flat fitted curve, though single readings scatter.
# Assay: Nuclear factor erythroid 2-related factor 2/antioxidant responsive element (Nrf2/ARE) small molecule agonists: qHTS cell viability counter screen in human keratinocytes (AID 1919968); further: nearly all actives have a fitted effect of over 55% in size
# Conditions: KeratinoSens HaCaT ARE cells viability, CellTiter-Fluor, 24 h; series mostly up to 92.4 µM
# Text: U.S. Tox21 Program National Center for Advancing Translational Sciences [NCATS] Division of Preclinical Innovation [DPI] U.S. Environmental Protection Agency [EPA] National Institutes of Environmental Health Sciences [NIEHS] National Toxicology Program [NTP] U.S. Food and Drug Administration [FDA] Tox21 Assay Overview: Oxidative stress has been implicated in the pathogenesis of a variety of diseases ranging from cancer to neurodegeneration. The antioxidant response element (ARE) signaling pathway plays an important role in the amelioration of oxidative stress. The KeratinoSens (Givaudan, Switzerland) is an in vitro test method which quantifies luciferase induction as a measure of activation of Keap1-Nrf2-antioxidationt/electrophile response element (ARE) dependant pathway in HaCaT human keratinocytes stably transfected with a selectable plasmid. The KeratinoSens assay is a cell-based assay with a reporter cell line to detect potential skin sensitizers by their ability to induce the Nrf2/ARE-response. The activation of the report gene under culture conditions can be detected by ONE-Glo Luciferase Assay System (Promega, Madison, WI). This cell line has been used to screen the Tox21 10K compound library to identify agonists that induce oxidative stress. The cytotoxicity of the Tox21 compound library against the KS-ARE cell line was tested in parallel by measuring the cell viability using CellTiter- Fluor assay system (Promega, Madison, WI) in the same wells.
# Tox21 Assay Protocol Summary: HaCaT derived cell line KeratinoSens were dispensed at 1,500 cells/5uL/well in 1536-well white wall/solid bottom plates using a Multidrop Combi (ThermoFisher Scientific, Waltham, MA) dispenser. After the assay plates were incubated at 37 C/5% CO2 for 5 h, 23 nL of compounds dissolved in DMSO, positive controls or DMSO only was transferred to the assay plate by a pintool workstation (Kalypsys, San Diego, CA). The plates were incubated at 37 C/5% CO2 for 23 h, followed by addition of 1uL/well of CellTiter-Fluor reagent into the assay plates using a Flying Reagent Dispenser (Aurora Discovery, San Diego, CA) for cell viability readout that measures cytotoxicity. After 1 h incubation at 37 C/5% CO2 the fluorescence intensity was measured using a ViewLux (PerkinElmer, Shelton, CT) plate reader.
SMILES,Potency,"activity change, negative = cytotoxicity"
O=C(Oc1ccccc1)c1ccccc1,inactive,
O=C(CCS)OCC(COC(=O)CCS)(COC(=O)CCS)COC(=O)CCS,inactive,
CCCCCCCCOC(=O)CCCCCCCCC(=O)OCCCCCCCC,inactive,
NNC(=O)c1cccc(C(=O)NN)c1,inactive,
CC(C)CC(O)Cc1ccccc1 (stereo not given),inactive,
CC(=O)/C=C/C1C(C)=CCCC1(C)C (stereo not given),inactive,
CSc1nnc(C(C)(C)C)c(=O)[nH]1,inactive,
COc1c2ccoc2cc2oc(=O)ccc12,inactive,
CCCCCCCCS,inactive,
CN1CCCC1=O,inactive,
N[C@@H](Cc1c[nH]c2ccccc12)C(=O)O,inactive,
CC(=O)CC(C)(C)C1CCCCC1,inactive,
Cc1cc(C)c(N)c(Cl)c1,inactive,
CCCCC(CC)COCCO (stereo not given),inactive,
COc1ccc(COC(C)=O)cc1,inactive,
CCOC(=O)CN1CCCC1=O,inactive,
O=C(C(=O)c1ccco1)c1ccco1,inactive,
O=S(=O)(O)c1ccc2cc(O)c(S(=O)(=O)O)cc2c1,inactive,
Nc1nc(N)nc(-c2ccccc2)n1,inactive,
CC(=O)CC(=O)Nc1ccc2[nH]c(=O)[nH]c2c1,inactive,

SMILES,Potency,"activity change, negative = cytotoxicity"
c1ccsc1,inactive,
COc1ccc(N)c(OC)c1,inactive,
CC(O)CCCCn1c(=O)c2c(ncn2C)n(C)c1=O (stereo not given),inactive,
Cl/C(=C\n1cncn1)c1ccc(Cl)cc1Cl,inactive,
Cn1cc(S(C)=O)c(=O)c2ccc(F)cc21 (stereo not given),inactive,
C=CCCCCCCCCCCC,,-0.936% [at 8.39 µM] (inactive)
CC1(C)[C@H]2CC[C@](C)(C2)[C@H]1O,inactive,
CC(C)(C)C(=O)OCOP(=O)(COCCn1cnc2c(N)ncnc21)OCOC(=O)C(C)(C)C,inactive,
CC1CCC(C(C)(C)O)CC1 (stereo not given),inactive,
CCC(C)(O)CCC=C(C)C (stereo not given),inactive,
COC(=O)/C=C(/C)N,inactive,
CCCCOCCCC,inactive,
Nc1cc(-c2ccncc2)c[nH]c1=O,inactive,
COC(=O)c1ccccc1C,inactive,
ClC/C=C\CCl,inactive,
O=[N+]([O-])c1ccc(CCO)cc1,inactive,
N[C@@H](Cc1c[nH]c2ccc(O)cc12)C(=O)O,inactive,
O=[N+]([O-])c1ccccc1Nc1ccccc1,inactive,
O=[N+]([O-])c1ccc2c(c1)Cc1ccccc1-2,inactive,
CCCCCCCCSCC,inactive,
